Assay outcomes (PubChem)
Hits are enriched below; roughly 3.5% of the tested compounds scored in any of these assays.
GPR151 ag: human GPR151 activation; PathHunter beta-arrestin GPR151 cells, luminescence; activation, % at 11.2 µM; 1% of 650,000 active; in the data active means activation above about 4.9%
MITF inh: inhibitors of human MITF | AlphaScreen MITF homodimerization, bead proximity signal | inhibition, % at 2.6 µM | O75030 | 0.91% of 650,000 active; in the data active means inhibition above about 50%
Target sequence (O75030 whole entry, looked up): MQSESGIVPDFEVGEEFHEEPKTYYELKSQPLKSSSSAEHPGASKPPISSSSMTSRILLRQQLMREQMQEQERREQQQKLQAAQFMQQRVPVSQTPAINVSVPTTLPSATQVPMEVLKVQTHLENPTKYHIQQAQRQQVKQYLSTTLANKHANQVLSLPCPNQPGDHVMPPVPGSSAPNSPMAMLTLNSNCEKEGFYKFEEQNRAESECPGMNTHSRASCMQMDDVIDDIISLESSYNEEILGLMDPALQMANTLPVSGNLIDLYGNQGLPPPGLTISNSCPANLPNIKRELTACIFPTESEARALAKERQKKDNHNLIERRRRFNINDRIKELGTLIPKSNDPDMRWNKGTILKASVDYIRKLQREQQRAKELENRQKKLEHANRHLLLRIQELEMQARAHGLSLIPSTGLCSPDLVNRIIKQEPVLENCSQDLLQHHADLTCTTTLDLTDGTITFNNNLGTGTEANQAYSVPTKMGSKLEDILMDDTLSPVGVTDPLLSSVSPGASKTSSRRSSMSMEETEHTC
FBW7 act: human FBW7 E3 ligase activation, primary screen. Q969H0. AlphaScreen FBW7–phospho-cyclin E peptide binding, activator screen. normalized activity (activation), % at 26.1 µM. 0.13% of 650,000 active. AID 1259310; in the data active means normalized activity above about 1.9%;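 further: purified mutant Fbw7 with reduced substrate affinity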
TEAD-YAP inh: TEAD-YAP interaction inhibition; HEK-TIYL cells, TEAD-Gal4/YAP UAS-luciferase luminescence; inhibition, % at 9.12 µM; 1.4% of 640,000 active; AID 1259422; in the data active means inhibition above about 32%
GPR151 conf act: confirmation of human GPR151 activators; shares compounds with GPR151 ag; GPR151 PathHunter beta-arrestin cells, luminescence, 90 min; % of EA-reagent control over plate median; activation, % at 11.2 µM; 6,700 tested, under 10 active; AID 1508609;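 active means mean percent activation across replicates above the confirmation screen cutoff of 4.91%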
GPR119 ag: GPR119 activation, counter-screen for GPR151 activators; GPR119 PathHunter beta-arrestin cells, luminescence, 90 min; 0 = compound-well median, 100 = enzyme-acceptor control; 0.3% of 6,700 active; shares compounds with GPR151 ag; activation, % at 11.2 µM;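 active means mean percent activation in the counterscreen above 29.09%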;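 further: counterscreen on off-target GPR119 to flag nonselective hits from the GPR151 activator screen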
Numbers stand for hits; n = inactive; x = no result shown; ! = not confirmed by another sample.

SMILES	GPR151 ag	MITF inh	FBW7 act	TEAD-YAP inh	GPR151 conf act	GPR119 ag
CCOc1ccccc1NC(=O)c1ccoc1C	5.9	n	n	n	n	n
O=C(Cc1ccccc1)NCC(=O)OCc1ccccc1	6.3	n	n	n	n	n
COc1cc(-c2c(C#N)c(N)n3c(nc4ccccc43)c2C#N)ccc1OCCCC#N	7.3	n	n	n	n	n
Cc1ccc(N2C(=O)CSC23C(=O)Nc2ccccc23)cc1Br (configuration not stated)	5.0	n	n	n	n	n
CCOc1ccc(Nc2nc(NCc3ccco3)c3ccccc3n2)cc1	5.1	n	n	49.0	n	n
CCCOc1ccc(S(=O)(=O)NCCn2nc(C)cc2C)cc1C	n	n	n	n	x	x
O=C(NCc1ccncc1)c1ccc(OC2CCN(C3CCSCC3)CC2)cc1	n	n	n	n	x	x
O=C(NC(=S)NCc1ccccc1)c1ccccc1F	7.0	n	n	n	n	n
COc1cc2c(cc1NC(=O)c1cccc([N+](=O)[O-])c1)oc1ccccc12	6.9	n	n	n	n	n
COc1cc(C(=O)O/N=C(\N)c2ccc(Br)cc2)cc(OC)c1OC	6.6	n	n	n	n	n
COc1ccccc1-n1nc(C(=O)Nc2ccc(Cl)cn2)c2ccccc2c1=O	7.6	n	n	n	n	n
CC1(C)NC(=O)N(c2ccc([N+](=O)[O-])c(C(F)(F)F)c2)C1=O	5.5!	n	n	n	n	n
CC1(C)CC(=O)C=C(NNC(=O)Cc2ccccc2)C1	n	n	n	n	x	x
CCCCOc1ccc(-c2nn(-c3ccccc3)cc2/C=c2\sc3nc(-c4cccnc4)nn3c2=O)cc1	n	n	n	n	x	x
N#CCn1cnc2c(nnn2-c2cccc(F)c2)c1=O	6.1	n	n	n	n	n
Cc1cc(C)c(C)c(OCCn2ccnc2)c1	n	n	n	n	x	x
C(=Nc1ccc(N=Cc2cccnc2)cc1)c1cccnc1	n	n	n	n	x	x
Cc1cc(NCCN2CCOCC2)nc(Cl)n1	6.2	n	n	n	n	n
COc1ccccc1CNS(=O)(=O)c1ccc(F)cc1	n	n	n	n	x	x
COc1ccc(OCCCC(=O)Nc2ccc3ccccc3c2)cc1	n	n	n	n	x	x
COc1ccc(NC(=O)CSc2ncn[nH]2)cc1	n	n	n	n	x	x
CC(C)Oc1ccc(Br)cc1C(=O)N/N=C/c1ccc(O)cc1	n	n	n	n	x	x
COc1ccccc1NC(=O)NNC(=O)CN(C)S(=O)(=O)c1ccc(C)cc1	5.3	n	n	n	n	n
O=C(O)c1ccccc1Nc1nc(N2CCOCC2)nc(N2CCOCC2)n1	9.0	n	n	n	n	n
Brc1ccc(Nc2cccnc2)nc1	10.8	n	n	n	n	n
SMILES	GPR151 ag	MITF inh	FBW7 act	TEAD-YAP inh	GPR151 conf act	GPR119 ag
CCc1ccc(N=C2N=C(N)c3ccccc32)cc1	n	n	n	n	x	x
CC(C)c1ccc(NS(=O)(=O)c2ccc3[nH]cc(C(=O)N4CCCC4)c(=O)c3c2)cc1	9.7	n	n	n	n	n
CCOC(=O)c1ccc(NC(=O)CC2SC(=O)N(CN3CCOCC3)C2=O)cc1 (configuration not stated)	n	n	n	n	x	x
CC1(C)CC(=O)C2=C(C1)Nc1ccc3ccccc3c1C2c1cccc([N+](=O)[O-])c1 (configuration not stated)	n	n	n	n	x	x
CCCNc1nccn2c(-c3cccc4cccnc34)cnc12	n	n	n	n	x	x
O=C(CCc1nnc(Cc2c[nH]c3ccccc23)o1)N1CCCCC1CCc1ccccn1 (configuration not stated)	n	n	n	n	x	x
CCN(CC)c1ccc(C(=O)Nc2sc3c(c2C#N)CCCCC3)cc1	5.1	n	n	n	n	n
Cc1cc(-c2nnc3n2CCC3)c(C)n1-c1ccccc1	5.7	n	n	n	n	n
CCc1ccc(C(=O)Nc2ccc(Br)cc2)cc1	n	n	n	n	x	x
COc1cc(Nc2ccnc(N3CCc4ccccc4C3)n2)cc(OC)c1OC	6.8	n	n	n	n	n
CC(CNC(=O)CCCc1nnc2n(C)c(=O)c3sccc3n12)c1ccccc1 (configuration not stated)	n	n	n	n	x	x
C/C(=N\NC(=O)CNc1ccccc1Cl)C(C)(C)C	5.9	n	n	n	n	n
Nc1ccc(-c2nnn(CC(=O)Nc3ccc(C4CCCCC4)cc3)n2)cc1	8.1	n	n	n	n	n
COc1cc(Nc2nc(SCC(=O)c3ccccc3)nc3ccccc23)cc(OC)c1	6.9	n	n	n	n	n
Cc1nc2ccccn2c1-c1nnco1	n	n	n	n	x	x
N[C@H](Cc1ccccc1)c1nc2ccc(-c3ccncc3)cc2[nH]1	n	n	n	n	x	x
COc1cc(CN2CCC(N3CCOCC3)CC2)cc(OC)c1OC	n	n	n	n	x	x
COc1cccc(COC(=O)c2n[nH]c3ccccc23)c1	6.9	n	n	n	n	n
CCN1CCN(C(=O)C2CCN(Cc3cc(Br)c(O)c(OC)c3)CC2)CC1	n	n	n	n	x	x
CCOc1ccc(C(C)NC(=O)c2ccc(OC)cc2)cc1 (configuration not stated)	6.2	n	n	n	n	n
CN1C(=O)N(C)c2cccc3cccc1c23	n	n	n	n	x	x
COCCn1c(SCC(=O)Nc2ccc(C)c(C)c2)nnc1C(C)C	8.2	n	n	n	n	n
COc1ccc(CNS(=O)(=O)c2ccc(OC)c(Cl)c2)cc1	n	n	n	n	x	x
Clc1ccccc1CSc1nc2ccccc2c2nc3ccccc3n12	n	n	n	n	x	x
CC(C(O)c1ccc(O)cc1)N1CCC(Cc2ccccc2)CC1 (configuration not stated)	10!	n	n	n	n	n
CCN1CCN(c2cc(C)c3cc(NC(=O)/C=C/c4cc(OC)ccc4OC)ccc3n2)CC1	n	n	n	n	x	x
CC1CCN(Cc2ccc(-c3nnn(CC(=O)Nc4ccccc4F)n3)cc2)CC1	n	n	n	n	x	x
Cc1ccc(NC(=O)CSc2nnc(-c3ccccc3N)n2C)cc1C	n	n	n	n	x	x
COC(=O)CN(c1cc(C)ccc1OC)S(C)(=O)=O	n	n	n	n	x	x
COc1cccc(NC(=O)N2CCNCC2)c1	23	n	n	n	n	n
